# Assay outcomes: PubChem, National Center for Advancing Translational Sciences (NCATS)
# HT1080-NT tox: kills 2HG-producing HT-1080-NT fibrosarcoma cells | HT-1080-NT fibrosarcoma viability, CellTiter-Glo ATP luminescence, 48 h | Potency, µM (titrated, usually from 46.1 µM), most hits filed as cytotoxic | 360,000 tested, 1.6% active;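 also: NT is the 2HG producing partner of a matched IDH1 knockdown line; nearly all actives have a fitted effect of over 55% in size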
#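 HT-1080-NT fibrosarcoma cells (2HG-overproducing), 750 cells/well in RPMI with 5% FBS, dosed after 2 h and incubated 48 h at 37C. CellTiter-Glo luminescence normalized to DMSO and no-cell wells; concentration-response curves fitted and classed.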
# TDP1 cell CPT: DT40-hTDP1 cell growth loss with CPT | chicken DT40 Tdp1-/-;hTDP1 cells + 20 nM CPT, ATP luminescence, 48 h | Potency, µM (top dose mostly 46.2 µM), actives largely listed as inhibitors | 420,000 tested, 12% active; also: nearly all actives have a fitted effect of over 55% in size
#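 Cell growth measured by CellTiter-Glo luminescence after a minimum 48 h, 37 C compound exposure with 20 nM CPT in Tdp1-knockout DT40 cells stably expressing hTDP1, seeded 400/well; qHTS titration format.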
# IL-1B inflam inh: blocks inflammasome-driven IL-1 beta release; THP-1 LPS/ATP IL-1B secretion, AlphaLISA, 16 h; active compounds read low; activity change, % at 57.5 µM; 360,000 tested, 4.7% active; AID 743279; in the data active = activity change below about -50%; inconclusive = mostly about -30% to -49%
#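 Secreted IL-1B measured by AlphaLISA bead assay after 16 h compound exposure of THP-1 cells; compounds (final up to 57.5 uM) added 1 h before LPS (250 ng/mL) and ATP (1.25 mM) stimulation; lower signal means less secretion.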
# HT1080 IDH1KD tx: HT-1080 IDH1 knockdown cell toxicity (counter line). Potency, µM (doses to about 46.1 µM), hits mostly cytotoxic. 360,000 tested, 2% active. AID 686971. HT-1080 IDH1 knockdown viability, ATP luminescence, 48 h
#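 Using the IDH1-knockdown HT-1080 line run in the same batch and compound series as the NT line, viability after 48 h at 37 °C was determined by CellTiter-Glo luminescence and expressed as % activity.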
# ELG1 DNA repair: inhibitors of ELG1-dependent DNA repair in HEK293T cells. AID 504467. 330,000 tested, 2.3% active. Potency, µM (top dose mostly 46.1 µM), most hits filed as inhibitors. HEK293T ELG1-luciferase reporter, luminescence, 16 h; DNA damage induced by 5-fluorouridine; also: nearly all actives have a fitted effect of over 55% in size
#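 In this reporter screen, reduction of luminescence relative to DMSO vehicle indicated activity. Compounds and 5-fluorouridine were added together to 2,000 cells per well, incubated for 16 hr at 37 °C, then developed with ONE-Glo.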
# DT40 TDP1 no CPT: qHTS for Inhibitors of human tyrosyl-DNA phosphodiesterase 1 (TDP1): qHTS in cells in absence of CPT. Potency, µM (doses to about 46.2 µM), most hits filed as inhibitors. DT40 Tdp1-/- hTDP1 cells, no CPT, ATP luminescence, 48 h. 420,000 tested, 15% active. AID 686978, 2013; also: nearly all actives have a fitted effect of over 55% in size
#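 Growth kinetics read by CellTiter-Glo luminescence after ≥48 hr at 37 °C. Cells: DT40 Tdp1-/- stably carrying human TDP1, 400 per well, compound exposure in the absence of CPT (DMSO vehicle).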
# Numbers stand for hits; i = inactive; ? = inconclusive; nt = no result given; [ ] = dose if it differs, or a comment. Most compounds without a hit are left out; they make up all but 19% or so of the library. Unless noted, calls follow the shape of the dose curve; as a rule, active = well fitted curve in the direction sought with a large enough effect; inconclusive = small, poorly fitted or top-dose-only effect, or another doubt; inactive = no such curve, though single readings can be large; an effect the other way counts as inactive or inconclusive.
SMILES,HT1080-NT tox,TDP1 cell CPT,IL-1B inflam inh,HT1080 IDH1KD tx,ELG1 DNA repair,DT40 TDP1 no CPT
CCN(CC)CCN(Cc1cc2cccc(C)c2[nH]c1=O)C(=S)Nc1ccccc1,i,?,-80,i,?,?
CC(C)n1c(-c2ccc(N(C)C)cc2)nc2ccccc21,i,29µM,i,i[9.24 µM],?,11µM
CCN(CC)S(=O)(=O)N1CCC(C(=O)NC2CCCc3ccccc32)CC1 (stereo unspecified),i[9.24 µM],?,i,i,16µM,?
Cc1ccc(S(=O)(=O)n2nc(-c3ccco3)nc2NCc2ccc(N(C)C)cc2)cc1,nt,?,nt,nt,nt,23µM
O=C(CCN1C(=O)/C(=C\c2ccc(F)cc2)SC1=S)Nc1ccc(O)cc1,i,i,i,i,i,23µM
CC(=O)Nc1cccc(-c2cc(-c3c(Cl)cccc3Cl)no2)c1,i,?,?,i,i,?
Cc1c(C(=O)OCC2CCCO2)[nH]c2c1C(=O)CC(c1ccco1)C2 (stereo unspecified),?,3.7µM,i,2.9µM,?,3.7µM
COCc1c(C(=O)N2CCC(N3CCCCC3)CC2)cnn1-c1ncc(C)c(-c2cccs2)n1,nt,i[9.04 µM],nt,nt,nt,i
CCCCn1c(N)c(N(CC(C)C)C(=O)c2ccc(-c3ccc(Cl)cc3)o2)c(=O)[nH]c1=O,i,?,?,i,15µM,?
Cc1cc2ncn(C(=O)c3ccc(F)cc3)c2cc1C,i,i,i,i,i,i
CCOC(=O)C(CC)(CC)C(=O)/C=C/c1ccc(OC)cc1,i,?,i,i,?,18.4µM
COc1ccc(Cc2c(C3CCCCC3)nc3cc(C)c(Br)c(C)n23)c(C)c1,i,i,i,i,nt,?
Cc1ccc(Cl)cc1N1CCN(C(=O)Cc2ccc(-n3c(=O)[nH]c4ccsc4c3=O)cc2)CC1,i,?,i,i,?,?
O=C(NCc1ccco1)/C(=C\c1ccccc1)NC(=O)c1ccccc1,i,i,i,i,i,i
CC1(C(=O)N2CCCCC2)CCN1C(=O)Cc1ccc(-c2ccccc2)cc1 (stereo unspecified),i,15µM,i,i,nt,?
O=C(Oc1ccc2ccccc2c1Cl)N1CCCCCC1,i,i,i,i,?,?
CN1CCN(S(=O)(=O)c2ccc(N(C)Cc3ccc(C(F)(F)F)cc3)c([N+](=O)[O-])c2)CC1,?,10µM,-85,?,i,13µM
O=C(COc1ccc2ccc(=O)oc2c1)Nc1cccc(S(=O)(=O)N2CCCCC2)c1,i,?,i,i,?,11.6µM
COCCCn1cc(CN2CC(N3CCN(Cc4cccc(C)c4)CC3)CS2(=O)=O)nn1 (stereo unspecified),i,i,i,i,nt,i
O=C(Cn1nc(CNc2ccc(Br)cc2)[n+]2c1CCCCC2)c1ccc([N+](=O)[O-])cc1,?,6.51µM,-61.3,?,i,11.6µM
CSc1nc2ccccc2n1CC(=O)Nc1ccc(C)c(C)c1,i,?,i,i,i,?
Nc1c(-c2ccccc2)c(CSc2nc3ccccc3[nH]2)nn1-c1cccc(Cl)c1,i,?,i,i,2.91µM,?
COc1ccc(O)c(/C=N/Nc2nc3ccccc3[nH]2)c1,i,i,i,i,?,i
Cc1cc(C)c(C(=O)COC(=O)c2cc([N+](=O)[O-])ccc2N2CCOCC2)cc1C,i,?,i,i,i,18.4µM
COc1ccccc1C1CCCN1Cc1nc(-c2cc3c(cc2Cl)OCO3)oc1C (stereo unspecified),i,?,i,i,i,?
SMILES,HT1080-NT tox,TDP1 cell CPT,IL-1B inflam inh,HT1080 IDH1KD tx,ELG1 DNA repair,DT40 TDP1 no CPT
Cc1cc(C(=O)NC2CC(C)(C)Cc3c2cnn3-c2ccccc2C)c(C)o1 (stereo unspecified),i,?,i,i,?,i
COc1cc(-c2noc(C)c2C#Cc2ccc(N)cc2)cc(OC)c1OC,0.82µM,0.82µM,i,0.65µM,i,0.52µM
COC(=O)c1c(C)[nH]c(C(=O)OC(C)C(=O)N(C)C2CCCCC2)c1C (stereo unspecified),i,?,i,i,?,16.4µM
Cc1ccc2nc(SCC(=O)OCc3ccccc3)nc(=O)n2c1,i,i,-56,i,?,i
CSc1ccc(NC(=O)C2(C)CCN2C(=O)c2sccc2C)cc1 (stereo unspecified),i,?,-71,i,nt,?
O=C(O)c1cccc(NC(=O)c2cccc(S(=O)(=O)N3CCc4ccccc43)c2)c1,i,i,i,i,?,i
COC(=O)c1cc(S(=O)(=O)N2CCN(c3ccc(C)cc3C)CC2)cn1C,nt,?,nt,nt,nt,i
COc1ccc(NC(=S)N2CCN(C(c3ccccc3)c3ccccc3)CC2)c(OC)c1,i,15µM,-59,?,?,18µM
Cc1cccc(CS(=O)(=O)c2ncc(Cl)c(C(=O)Nc3nc4ccc(F)cc4s3)n2)c1,nt,2.3µM,nt,nt,nt,2.3µM
Cc1nc2ccc([N+](=O)[O-])cc2s1,i,i,i,i,i,i
COc1ccc(CCN2C(=O)c3ccccc3C2c2nnnn2C(C)C)cc1OC (stereo unspecified),i,?,i,?,nt,i
CC(=O)Nc1ccc(S(=O)(=O)NCCC(=O)N2CCC(Cc3ccccc3)CC2)cc1,i,?,i,i,i,?
COc1ccc(NC(=O)c2nnn(CC(=O)Nc3ccc4c(c3)OCO4)c2N)cc1OC,?,i,i,?,i,i
O=C(CNC(=O)c1ccc2c(c1)OCO2)N/N=C(Br)/C=C/c1ccccc1,?,2.6µM,-61,15µM,?,7.3µM
Cc1ccc(S(=O)(=O)N2[C@@H](c3ccc(Cl)cc3)C(C(=O)OC(C)(C)C)=CC[C@H]2c2ccc(Cl)c(Cl)c2)cc1,i,?,i,i,nt,15µM
COCC(=O)N1CCc2cc(OC)c(OC)cc2C1COc1ccc2c(C)cc(=O)oc2c1 (stereo unspecified),nt,i,nt,nt,nt,?
CC(C)C[C@H](NC(=O)[C@H](CCCCN)NC(=O)[C@H](CCCNC(=N)N)NC(=O)[C@H](C)NC(=O)[C@H](CO)NC(=O)[C@H](CCCCN)NC(=O)[C@H](CCCNC(=N)N)NC(=O)[C@H](C)NC(=O)CNC(=O)[C@@H](NC(=O)[C@H](Cc1ccccc1)NC(=O)CNC(=O)CNC(=O)[C@@H](N)Cc1ccccc1)[C@H](C)O)C(=O)N[C@@H](C)C(=O)N[C@@H](CC(N)=O)C(=O)N[C@@H](CCC(N)=O)C(=O)O,nt,i[4.12 µM],nt,nt,nt,i[4.12 µM]
CCc1nc2ccc(C(=O)N3CCN(C(=O)c4ccco4)CC3)cn2c1N(C)Cc1nccn1C,i,i,i,i,nt,i
Cc1cccc(-c2nc(CCNC(=O)c3ccco3)cs2)c1,i,?,?,i,nt,?
COc1ccc(NS(=O)(=O)c2ccc(-n3cccn3)cc2)cc1OC,nt,5.8µM,nt,nt,nt,4.6µM
COc1ccc(/C=C2\SC(=S)N(C(C)C(=O)NC3C=CS(=O)(=O)C3)C2=O)cc1 (stereo unspecified),i,?,-61,i,?,i
Cc1ccc(OC(=O)CSc2nnc(-c3ccc4c(c3)OCO4)o2)c(C)c1,nt,i,nt,nt,nt,i
CN(Cc1ccc(-n2cccn2)cc1)Cc1cn(C)nc1-c1ccccc1F,i,i,i,i,i,i
